Test [1] has as its target Glutathione peroxidase 1 (Homo sapiens) (UniProt P07203). In words: Primary qHTS Assay for Inhibitors of Recombinant Selenoprotein Glutathione Peroxidase 1 (GPX1) (AID 1845191). Note: nearly all actives have a fitted effect of over 65% in size. The method in brief: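 GPX1 10 nM, GR 100 nM, GSH 1 mM, NADPH 0.5 mM, CHP 0.5 mM (final). 30-min cpd preincubation, RT. Ex340/Em450 read t=0, t=15 min.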
In general terms: qHTS replaces the single test concentration by a dilution series.

The target in test [2] is Phospholipid hydroperoxide glutathione peroxidase GPX4 (Homo sapiens) (UniProt P36969). In words: Primary qHTS Assay for Inhibitors of Recombinant Selenoprotein Glutathione Peroxidase 4 (GPX4) (AID 1845192). Note: nearly all actives have a fitted effect of over 65% in size. Put shortly: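 qHTS, GR-coupled: GPX4 200 nM + cpd 30 min RT → GSH 1 mM, NADPH 0.5 mM, GR 100 nM → CHP 0.5 mM start; fluor 340/450 at t0 and t15 min; no-enzyme wells as control.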
Phospholipid hydroperoxide glutathione peroxidase GPX4 (Homo sapiens), sequence (P36969 whole entry, looked up): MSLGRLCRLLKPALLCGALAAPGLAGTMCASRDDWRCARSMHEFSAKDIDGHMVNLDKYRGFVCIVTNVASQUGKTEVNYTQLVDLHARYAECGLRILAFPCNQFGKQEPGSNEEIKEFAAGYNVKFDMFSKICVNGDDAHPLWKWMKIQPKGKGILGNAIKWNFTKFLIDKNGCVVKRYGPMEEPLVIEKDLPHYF

Test [3] concerns the target Luciferin 4-monooxygenase (Photinus pyralis) (UniProt P08659). In words: Primary firefly luciferase (FLuc) qHTS assay for identification of artifact compounds. (AID 1845220). Note: nearly all actives have a fitted effect of over 60% in size. The method in brief: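 Reaction readout was CCD-imaged luminescence, taken 5 min after adding 10 nM purified firefly enzyme to compound-treated wells holding 10 uM luciferin and ATP in pH 7.6 buffer.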

Test [4] in a line: Primary fluorescence-based thiol-reactive (MSTI) qHTS assay for identification of artifact compounds. (AID 1845221).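 Note: series mostly up to about 54 µM; thiol-reactive compounds lower the probe fluorescence signal; nearly all actives have a fitted effect of over 65% in size.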 Put shortly:
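Compounds were incubated 1 h at room temperature in the dark with the MSTI probe (4 uM) in PBS pH 7.4, 2% DMSO. Signals were normalized between Acetyl-MSTI and MSTI.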

Test [5] has as its system Nanoluciferase (engineered Oplophorus gracilirostris luciferase). Briefly: Primary Nanoluciferase (NLuc) qHTS assay for identification of artifact compounds. (AID 1845222).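 Note: NLuc secreted into diluted conditioned medium of S16 cells; series mostly up to about 54 µM.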 The method in brief:
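Concentration-response data were obtained by luminescence after 5 min with Nano-Glo substrate at 1:100. The enzyme was diluted S16 NLuc-expressing cell medium, preincubated with compound for 15 min at RT. Curves were fitted with a 4-parameter Hill model.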

Test [6] is described as follows: Quantitative High-Throughput drug screen in 47 multiple myeloma cell lines against the NCATS MIPE library collection: FR4_PLB cell viability assay (AID 1918924; note: nearly all actives have a fitted effect of over 35% in size; note: potency is the fitted concentration of half-maximal effect). Put shortly:
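Relative luminescence from CellTiter-Glo served as the viability signal, referenced to DMSO-treated (100%) and cell-free medium (0%) controls. Treatment lasted 48 hours at 37C with 500 cells per well.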

Test [7] in a line: Quantitative High-Throughput drug screen in 47 multiple myeloma cell lines against the NCATS MIPE library collection: Delta47_JCRB cell viability assay (AID 1918925; note: nearly all actives have a fitted effect of over 45% in size; note: potency is the fitted concentration of half-maximal effect). The method in brief: (§1)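 qHTS of the MIPE 4.0 collection: 500 myeloma cells/well, 48 h drug exposure at 37C in 5% CO2, then CellTiter-Glo for 5 min at room temperature before luminescence reading.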
Test [8] in a line: Quantitative High-Throughput drug screen in 47 multiple myeloma cell lines against the NCATS MIPE library collection: EJM_DSMZ cell viability assay (AID 1918926; note: nearly all actives have a fitted effect of over 30% in size; note: potency is the fitted concentration of half-maximal effect). The method in brief:
as §1

Test [9] in a line: Quantitative High-Throughput drug screen in 47 multiple myeloma cell lines against the NCATS MIPE library collection: AMO1_DSMZ cell viability assay (AID 1918927; note: nearly all actives have a fitted effect of over 30% in size; note: potency is the fitted concentration of half-maximal effect). The method in brief:
as §1

The nature of test [10]: Quantitative High-Throughput drug screen in 47 multiple myeloma cell lines against the NCATS MIPE library collection: ARP1_JJKsccF8 cell viability assay (AID 1918928; note: nearly all actives have a fitted effect of over 40% in size; note: potency is the fitted concentration of half-maximal effect). The method in brief:
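Viability screen: myeloma cells (500/well) incubated 48 h at 37 °C, humidified 5% CO2, with pinned library compounds; CellTiter-Glo added, luminescence read; DMSO wells set 100%, medium-only wells 0%.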

The nature of test [11]: Quantitative High-Throughput drug screen in 47 multiple myeloma cell lines against the NCATS MIPE library collection: ARD_JJKsccE7 cell viability assay (AID 1918929; note: potency is the fitted concentration of half-maximal effect). Put shortly:
as §1

Test [12] can be described thus: Primary redox qHTS assay for identification of artifact compounds. (AID 1845223). The method in brief: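 Redox-cycling detection via DTT (250 uM final) oxidation coupled to Amplex Red (25 uM)/HRP (250 mU/mL) in HBSS. 15 min preincubation plus 30 min after DTT, room temperature. Ex/Em 525/598 nm; 4-parameter Hill fit against DMSO and 10 uM DA3003.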

Records with an inconclusive call do not appear. Active and inactive are the calls of the source. Calls come from the whole dose curve; as a rule, active = well fitted curve in the direction sought with a large enough effect; inconclusive = small, poorly fitted or top-dose-only effect, or another doubt; inactive = no such curve, though single readings can be large; an effect the other way counts as inactive or inconclusive. Starred links: 1 amine or outer side, 2 acyl side, 3 side chain; linkers in the order of their positions; H or OH if unused. Positions of bridges follow the written chain, without caps; N, C: chain ends. Non-standard residues stand in square brackets, D forms with d. Residues, ends and D or L forms follow the SMILES beside them. Chains are numbered I, II in the order given. Actinocin(9to1) = Cc1c2oc3c(C)ccc(C(=O)[*:1])c3nc-2c(C(=O)[*:2])c(N)c1=O; NMeV = CN[CH](C(=O)O)C(C)C; Sar = CNCC(=O)O

This note sets out measurements from PubChem BioAssay (NCATS).

Glutathione peroxidase 1 (Homo sapiens), sequence (P07203 whole entry, looked up): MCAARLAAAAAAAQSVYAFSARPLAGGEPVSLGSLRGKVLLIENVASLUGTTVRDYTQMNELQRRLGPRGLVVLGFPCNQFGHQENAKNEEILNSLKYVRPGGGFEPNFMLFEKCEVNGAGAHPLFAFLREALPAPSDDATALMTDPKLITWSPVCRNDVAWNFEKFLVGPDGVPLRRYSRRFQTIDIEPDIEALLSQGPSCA

As to `CCc1ccc(C(=O)Nc2cc(CN3CCN(C)CC3)cc(C(F)(F)F)c2)cc1C#Cc1cnc2ccnn2c1`, the Potency result in test [1], in [2], in test [3] and in test [4] was “inactive” throughout. For the same molecule, in [5], the result was inactive. The Potency in test [6] was 11800 nM (active); in test [7] it was 13200 nM (active); in [8], 16600 nM (active); in test [9], 4690 nM (active); in test [10], 5900 nM (active); in [11], 8330 nM (active).
With `CC(O)(C#Cc1ccc2c(c1)N(c1nc(N)ncc1Cl)CC2)c1nccs1` (stereo unspecified), the Potency result in test [1], in [2], in [3] and in test [4] was “inactive” throughout. Also, in [5], the molecule was classed as inactive. For the same molecule, the Potency in [7] was 2090 nM (active); in [8], 11800 nM (active); in test [9], 13200 nM (active); in test [11] it was 18700 nM (active).
For the molecule `Cc1c2oc3c(C)ccc(C(=O)NC4C(=O)NC(C(C)C)C(=O)N5CCCC5C(=O)N(C)CC(=O)N(C)C(C(C)C)C(=O)OC4C)c3nc-2c(C(=O)NC2C(=O)NC(C(C)C)C(=O)N3CCCC3C(=O)N(C)CC(=O)N(C)C(C(C)C)C(=O)OC2C)c(N)c1=O` (stereo unspecified) (I: TVP[Sar][NMeV] / II: TVP[Sar][NMeV]; ester I:1-I:C, II:1-II:C; linker I:N-II:N via Actinocin(9to1); configuration not given here), the Potency entry in test [1], in test [2], in test [6], in test [7], in test [8] and in [9] was “inactive” throughout. Moreover, the Potency entry in test [10] and in [11] was “inactive” each time.
Take `Oc1ccc(-c2ccc(-c3cc(Nc4cccc(CNC5CC5)c4)n[nH]3)cc2)c(O)c1`: the Potency result in test [1] and in [2] was “inactive” throughout. For the same molecule, the Potency in test [6] was 935 nM (active); in test [7] it was 469 nM (active); in test [8], 935 nM (active); in test [9] it was 1320 nM (active); in test [10], 4180 nM (active); in test [11], 1180 nM (active).
Turning to `Nc1nc2c(c(=O)[nH]1)N(C=O)[C@H](CNc1ccc(C(=O)N[C@@H](CCC(=O)O)C(=O)O)cc1)CN2`, the Potency result in [1], in test [2], in test [6], in test [7], in [8] and in test [9] was “inactive” throughout. Besides, in [10], the Potency entry was “inactive”.
Regarding `CN(C)CCN1C(=O)c2cccc3cc(N)cc(c23)C1=O`, the Potency entry in test [1] and in test [2] was “inactive” in each case. Further, the Potency in test [6] is 23500 nM (active); in [7] it was 11800 nM (active); in test [8] it was 23500 nM (active); in test [9] it was 4180 nM (active); in test [10], 20900 nM (active); in [11] it was 29600 nM (active).
As to `Oc1ccc([C@@H]2Oc3ccc(O)cc3[C@@H]3CCC[C@@H]32)cc1`, the Potency entry in test [1], in test [2], in [3], in test [4], in test [12] and in test [9] was “inactive” in each case. Moreover, the Potency entry in test [11] was “inactive”. Further, in test [5], the result was inactive. Moreover, in [10], the Potency is 23500 nM (active).
Turning to `C=CC(=O)N1CCc2ccc(-n3c(=O)ccc4cnc5ccc(-c6cnn(C)c6)cc5c43)cc21`, the Potency result in test [1] and in test [2] was “inactive” throughout. Besides, the Potency in [6] is 1660 nM (active); in test [7] it was 935 nM (active); in [8] it was 3720 nM (active); in [9], 2960 nM (active); in test [10] it was 1050 nM (active); in [11] it was 833 nM (active).
Take `CCOc1cc2c(c(F)c1OCC)C(=N)N(CC(=O)c1cc(N3CCOCC3)c(OC)c(C(C)(C)C)c1)C2`: the Potency entry in [1], in test [2], in test [3] and in test [12] was “inactive” in each case. Besides, the molecule was called inactive in test [5]. The Potency in test [6] was 23500 nM (active); in test [7], 14800 nM (active); in [8] it was 20900 nM (active); in [10] it was 18700 nM (active).
As to `CC(C)(C)c1nc2c3cc[nH]c(=O)c3c3cc(F)ccc3c2[nH]1`, the Potency result in [1] and in [2] was “inactive” throughout. Moreover, the Potency was 833 nM (active) in test [6], 3320 nM (active) in test [7] and 2960 nM (active) in [8].
With `CCOC(=O)C1=C(C)NC(=S)NC1c1cccc(O)c1` (stereo unspecified), the Potency result in test [1] and in test [2] was “inactive” in each case. In addition, the Potency in test [6] is 18.7 nM (active); in test [7], 16.6 nM (active); in test [9], 662 nM (active); in test [10], 105 nM (active); in [11], 833 nM (active).
Consider `COC[C@H](NC(=O)c1cnc(C)s1)C(=O)N[C@@H](COC)C(=O)N[C@@H](Cc1ccccc1)C(=O)[C@@]1(C)CO1`, for which the Potency entry in test [1] and in test [2] was “inactive” each time. The Potency in test [6] is 46.9 nM (active); in [7], 37.2 nM (active); in test [9] it was 26.4 nM (active); in test [10] it was 74.3 nM (active); in [11] it was 52.6 nM (active).
For `O=C(CCCCCCC(=O)Nc1cccnc1)NO`, the Potency result in test [1] and in [2] was “inactive” throughout. Also, the Potency in [7] was 2960 nM (active); in [8], 7430 nM (active); in [9], 2350 nM (active); in test [10], 2350 nM (active); in [11], 3320 nM (active).
For `COc1ccc(Nc2nccc(NCCO)n2)cc1`, the Potency result in test [1], in [2], in test [8], in test [9], in test [10] and in test [11] was “inactive” in each case.
Turning to `Nc1cccc2c1C(=O)N(C1CCC(=O)NC1=O)C2=O` (stereo unspecified), the Potency entry in test [1] and in test [2] was “inactive” throughout. In test [7], the Potency was 3.7 nM (active).
On to `CC(C)NC[C@@H](C(=O)N1CCN(c2ncnc3c2[C@H](C)C[C@H]3O)CC1)c1ccc(Cl)cc1`, for which the Potency entry in test [1] and in test [2] was “inactive” in each case. The Potency in [7] is 93.5 nM (active); in [9], 4180 nM (active); in test [10], 2090 nM (active).
`c1coc(CNc2ncnc3nc[nH]c23)c1`: the Potency result in test [1], in [2], in [7], in test [8], in test [9] and in [10] was “inactive” throughout. Further, the Potency result in test [11] is “inactive”.
Regarding `CN(C)c1ccc2cc(C(=O)N[C@@H](CCCN=C(N)CCl)C(=O)NCc3ccccc3)ccc2c1`, the Potency result in test [1] and in test [2] was “inactive” in each case. Moreover, the Potency in [7] was 18700 nM (active); in [8], 1320 nM (active); in test [9] it was 1660 nM (active); in test [10], 18700 nM (active); in test [11], 4180 nM (active).
Turning to `COc1cc(C[C@@H](CO)[C@H](CO)Cc2ccc(O)c(OC)c2)ccc1O`, the Potency result in [1], in test [2] and in [10] was “inactive” each time. For the same molecule, the Potency in [7] is 662 nM (active); in test [8], 264 nM (active); in test [9], 4690 nM (active); in test [11], 9350 nM (active).
Consider `C[N+](C)([O-])CCNc1ccc(NCC[N+](C)(C)[O-])c2c1C(=O)c1c(O)ccc(O)c1C2=O`, for which the Potency result in test [1], in [2], in test [6], in test [9] and in test [10] was “inactive” in each case.
For the molecule `CCCCCCCN(CC)CCCC(O)c1ccc(NS(C)(=O)=O)cc1` (stereo unspecified), the Potency result in [1], in test [2], in [6] and in test [10] was “inactive” throughout. Besides, the Potency in test [9] is 23500 nM (active); in [11] it was 20900 nM (active).
On to `COc1ccc([C@@H]2CNC(=O)C2)cc1OC1CCCC1`, for which the Potency entry in test [1], in test [2], in [6], in [9], in test [10] and in [11] was “inactive” each time. The Potency in test [7] is 3720 nM (active).
`CC(Cc1ccc(O)c(O)c1)(NN)C(=O)O` (stereo unspecified): the Potency entry in test [1], in test [2], in test [7], in test [8] and in [11] was “inactive” throughout.
Consider `CCc1c(O)cc(O)c(C(=O)c2ccc(OCCN3CCOCC3)c(OC)c2)c1CC(=O)N(CCOC)CCOC`, for which the Potency result in [1], in test [2] and in test [9] was “inactive” in each case. The figures for the Potency in [7] and in test [10] were 1660 nM (active) and 1480 nM (active), respectively.
